Results published in the supplement of paper PMC10849652.
Targets with a hit are over-represented here; the source holds about 7,900 in all. About 0.6% of all pairs of compound and target were hits. A number with no mark means an inactive call.

How the values were obtained:
Assay in all cases: log2 fold change, soluble protein after heating vs DMSO (PISA); higher = thermal stabilisation; K562 cells, 10 uM, 30 min; active = over 0.2 and 3.5 SD of the protein, either way, in both replicates (recomputed)
[1] = compound: Cc1ccc(NC(=O)c2ccc(CN3CC[C@H](N(C)C)C3)c(C(F)(F)F)c2)cc1Nc1nccc(-c2cncnc2)n1 [bafetinib]
Method in brief: (§1)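 K562 cells at 2×10^6 cells/mL were given 10 μM compound for 30 min. Aliquots then went through 3 min of heating across 48°C-58°C, were pooled, and were extracted in PBS with 0.5% NP-40 at 4°C, and the supernatant after 21,000xg for 90 min was quantified by TMTpro 16plex LC-MS/MS with channel sums equalised. Thermal stability relative to control samples, from duplicates, is given as log2 fold change.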

[2] = compound: Cc1cccc(CC(=O)N2CCc3c2ccc(-c2cn(C)c4ncnc(N)c24)c3F)n1
Method in brief: as §1

[3] = compound: Cc1cn(-c2cc(NC(=O)c3ccc(C)c(Nc4nccc(-c5cccnc5)n4)c3)cc(C(F)(F)F)c2)cn1 [nilotinib]
Method in brief: as §1

[4] = compound: Cc1nc(Nc2n[nH]c3c2CN(C(=O)N[C@H](CN(C)C)c2ccccc2)C3(C)C)c2sccc2n1
Method in brief: as §1

[5] = compound: Cc1nc(Nc2ncc(C(=O)Nc3c(C)cccc3Cl)s2)cc(N2CCN(CCO)CC2)n1 [dasatinib]
Method in brief: as §1

[6] = compound: Cc1ncc(-c2ccnc(Nc3ccc(S(C)(=O)=O)cc3)n2)n1C(C)C
Method in brief: as §1

[7] = compound: Cn1cc(-c2ccc3c(c2)CCN3C(=O)Cc2cccc(C(F)(F)F)c2)c2c(N)ncnc21
Method in brief: as §1

[8] = compound: Cn1cc(-c2ccc3nnc(C(F)(F)c4ccc5ncccc5c4)n3n2)cn1
Method in brief: as §1

[9] = compound: Cn1cncc1[C@@](N)(c1ccc(Cl)cc1)c1ccc2c(c1)c(-c1cccc(Cl)c1)cc(=O)n2C [tipifarnib]
Method in brief: as §1

[10] = compound: FC(F)(F)c1ccc(/C=C/c2nc(COc3ccc(CCCCn4ccnn4)cc3)co2)cc1 [mubritinib]
Method in brief: as §1

UniProt P09105, sequence (P09105 whole entry, looked up): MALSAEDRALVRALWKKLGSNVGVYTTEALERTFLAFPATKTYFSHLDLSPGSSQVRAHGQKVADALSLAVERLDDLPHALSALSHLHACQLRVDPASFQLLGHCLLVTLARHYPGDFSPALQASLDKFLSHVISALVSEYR
UniProt P00390, sequence (P00390 whole entry, looked up): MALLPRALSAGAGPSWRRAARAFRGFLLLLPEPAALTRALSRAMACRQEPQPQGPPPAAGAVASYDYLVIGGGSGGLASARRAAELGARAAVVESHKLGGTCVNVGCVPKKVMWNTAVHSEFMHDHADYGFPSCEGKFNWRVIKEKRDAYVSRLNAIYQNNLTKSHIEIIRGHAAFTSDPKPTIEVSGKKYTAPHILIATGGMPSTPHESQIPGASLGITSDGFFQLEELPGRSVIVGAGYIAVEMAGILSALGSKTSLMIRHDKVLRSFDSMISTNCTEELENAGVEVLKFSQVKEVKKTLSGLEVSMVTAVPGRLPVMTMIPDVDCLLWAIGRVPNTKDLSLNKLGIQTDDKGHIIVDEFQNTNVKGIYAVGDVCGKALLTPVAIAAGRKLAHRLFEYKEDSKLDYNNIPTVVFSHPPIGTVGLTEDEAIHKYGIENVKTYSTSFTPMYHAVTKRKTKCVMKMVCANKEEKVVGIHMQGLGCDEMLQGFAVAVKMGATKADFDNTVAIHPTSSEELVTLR
UniProt P02008, sequence (P02008 whole entry, looked up): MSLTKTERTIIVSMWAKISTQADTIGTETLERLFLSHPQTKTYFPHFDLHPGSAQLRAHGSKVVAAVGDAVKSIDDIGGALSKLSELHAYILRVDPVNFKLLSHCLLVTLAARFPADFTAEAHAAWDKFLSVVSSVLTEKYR
UniProt P48507, sequence (P48507 whole entry, looked up): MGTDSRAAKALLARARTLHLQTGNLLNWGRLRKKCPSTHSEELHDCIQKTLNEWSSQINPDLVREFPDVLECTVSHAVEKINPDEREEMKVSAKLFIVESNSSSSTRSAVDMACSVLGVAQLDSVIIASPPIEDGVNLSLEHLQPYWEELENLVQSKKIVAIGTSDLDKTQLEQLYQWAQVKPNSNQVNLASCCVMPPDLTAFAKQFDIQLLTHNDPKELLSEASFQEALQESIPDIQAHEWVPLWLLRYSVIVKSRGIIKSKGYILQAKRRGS
UniProt P06865, sequence (P06865 whole entry, looked up): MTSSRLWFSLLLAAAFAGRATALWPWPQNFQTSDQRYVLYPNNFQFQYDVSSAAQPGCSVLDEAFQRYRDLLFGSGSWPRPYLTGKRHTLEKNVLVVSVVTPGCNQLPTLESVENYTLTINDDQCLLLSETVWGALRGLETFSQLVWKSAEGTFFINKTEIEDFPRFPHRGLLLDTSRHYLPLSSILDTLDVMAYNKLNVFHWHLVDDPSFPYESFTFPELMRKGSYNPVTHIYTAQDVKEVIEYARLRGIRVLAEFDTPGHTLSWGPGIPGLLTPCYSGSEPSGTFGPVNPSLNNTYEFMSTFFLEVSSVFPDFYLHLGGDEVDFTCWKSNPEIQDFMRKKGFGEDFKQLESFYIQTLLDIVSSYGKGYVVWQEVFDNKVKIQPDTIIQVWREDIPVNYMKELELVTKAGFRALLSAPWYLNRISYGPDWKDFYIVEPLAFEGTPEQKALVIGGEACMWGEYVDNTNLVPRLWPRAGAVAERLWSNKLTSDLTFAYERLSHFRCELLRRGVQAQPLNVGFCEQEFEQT
UniProt P23434, sequence (P23434 whole entry, looked up): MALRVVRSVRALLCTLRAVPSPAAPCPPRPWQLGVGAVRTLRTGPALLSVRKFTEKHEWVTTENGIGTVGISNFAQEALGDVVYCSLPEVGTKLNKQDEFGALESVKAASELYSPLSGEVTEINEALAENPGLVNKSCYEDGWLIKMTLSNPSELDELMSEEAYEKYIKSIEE
UniProt P13807, sequence (P13807 whole entry, looked up): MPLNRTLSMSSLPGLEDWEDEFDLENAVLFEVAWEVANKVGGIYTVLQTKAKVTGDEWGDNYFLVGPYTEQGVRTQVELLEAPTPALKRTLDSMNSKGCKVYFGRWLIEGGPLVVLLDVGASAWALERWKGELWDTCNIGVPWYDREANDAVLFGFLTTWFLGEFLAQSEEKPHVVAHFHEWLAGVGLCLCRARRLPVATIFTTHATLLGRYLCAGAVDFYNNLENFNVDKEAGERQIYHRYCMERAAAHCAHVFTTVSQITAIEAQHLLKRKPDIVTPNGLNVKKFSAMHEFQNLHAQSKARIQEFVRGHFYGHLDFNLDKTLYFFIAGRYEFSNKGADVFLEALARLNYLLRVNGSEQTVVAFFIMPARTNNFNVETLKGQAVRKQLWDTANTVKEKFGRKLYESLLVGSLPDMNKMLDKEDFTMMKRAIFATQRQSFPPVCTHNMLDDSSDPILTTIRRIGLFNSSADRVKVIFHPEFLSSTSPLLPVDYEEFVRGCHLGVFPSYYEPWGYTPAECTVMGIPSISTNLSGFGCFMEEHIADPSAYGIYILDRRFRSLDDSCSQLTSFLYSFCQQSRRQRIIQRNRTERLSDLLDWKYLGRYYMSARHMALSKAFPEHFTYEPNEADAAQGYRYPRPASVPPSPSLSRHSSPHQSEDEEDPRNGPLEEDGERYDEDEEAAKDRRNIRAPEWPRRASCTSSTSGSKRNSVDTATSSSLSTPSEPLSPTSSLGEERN
UniProt Q9UJ14, sequence (Q9UJ14 whole entry, looked up): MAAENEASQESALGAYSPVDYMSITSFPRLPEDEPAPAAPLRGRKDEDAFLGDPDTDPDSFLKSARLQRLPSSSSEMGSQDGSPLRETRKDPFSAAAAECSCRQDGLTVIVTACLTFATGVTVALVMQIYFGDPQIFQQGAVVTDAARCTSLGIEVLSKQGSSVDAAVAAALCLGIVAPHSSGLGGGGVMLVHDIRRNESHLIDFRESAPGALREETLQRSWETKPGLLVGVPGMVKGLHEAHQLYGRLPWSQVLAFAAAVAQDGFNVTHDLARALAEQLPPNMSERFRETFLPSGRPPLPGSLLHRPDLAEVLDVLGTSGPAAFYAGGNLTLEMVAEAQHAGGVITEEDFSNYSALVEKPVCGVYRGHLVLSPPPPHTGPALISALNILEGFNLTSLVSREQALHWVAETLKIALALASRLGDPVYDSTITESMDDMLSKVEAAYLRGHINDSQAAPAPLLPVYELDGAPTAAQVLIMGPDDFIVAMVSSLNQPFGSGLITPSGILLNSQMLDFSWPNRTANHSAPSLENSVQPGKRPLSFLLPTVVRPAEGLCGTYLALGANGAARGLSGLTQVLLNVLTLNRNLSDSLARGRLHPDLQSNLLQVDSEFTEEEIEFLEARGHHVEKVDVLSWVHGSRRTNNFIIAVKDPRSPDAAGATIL
UniProt Q03014, sequence (Q03014 whole entry, looked up): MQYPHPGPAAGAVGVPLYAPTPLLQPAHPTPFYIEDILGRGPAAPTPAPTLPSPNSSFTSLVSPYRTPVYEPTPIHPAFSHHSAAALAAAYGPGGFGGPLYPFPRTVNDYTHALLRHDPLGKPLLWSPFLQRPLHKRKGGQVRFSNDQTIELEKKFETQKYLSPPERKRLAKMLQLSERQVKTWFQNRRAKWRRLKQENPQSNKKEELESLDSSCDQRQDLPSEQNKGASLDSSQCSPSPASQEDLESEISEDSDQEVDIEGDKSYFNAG
UniProt P0C0S5, sequence (P0C0S5 whole entry, looked up): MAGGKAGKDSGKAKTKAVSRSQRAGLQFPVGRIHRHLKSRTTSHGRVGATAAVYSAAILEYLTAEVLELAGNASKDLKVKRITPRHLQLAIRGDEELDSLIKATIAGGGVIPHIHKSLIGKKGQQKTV
UniProt P05362, sequence (P05362 whole entry, looked up): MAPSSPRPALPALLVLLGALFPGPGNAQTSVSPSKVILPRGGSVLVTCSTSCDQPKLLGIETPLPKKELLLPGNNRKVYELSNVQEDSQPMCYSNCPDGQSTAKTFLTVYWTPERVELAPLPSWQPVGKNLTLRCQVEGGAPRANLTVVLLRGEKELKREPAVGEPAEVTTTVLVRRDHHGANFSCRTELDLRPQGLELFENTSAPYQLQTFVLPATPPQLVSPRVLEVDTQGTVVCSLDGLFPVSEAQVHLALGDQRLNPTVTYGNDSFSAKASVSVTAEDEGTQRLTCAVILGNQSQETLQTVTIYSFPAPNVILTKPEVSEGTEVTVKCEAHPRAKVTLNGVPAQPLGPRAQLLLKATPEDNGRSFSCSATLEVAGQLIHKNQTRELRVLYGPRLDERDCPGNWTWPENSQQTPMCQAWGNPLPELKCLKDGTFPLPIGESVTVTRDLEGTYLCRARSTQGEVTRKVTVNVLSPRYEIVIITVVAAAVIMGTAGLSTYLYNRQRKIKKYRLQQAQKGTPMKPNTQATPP
UniProt Q9BTY2, sequence (Q9BTY2 whole entry, looked up): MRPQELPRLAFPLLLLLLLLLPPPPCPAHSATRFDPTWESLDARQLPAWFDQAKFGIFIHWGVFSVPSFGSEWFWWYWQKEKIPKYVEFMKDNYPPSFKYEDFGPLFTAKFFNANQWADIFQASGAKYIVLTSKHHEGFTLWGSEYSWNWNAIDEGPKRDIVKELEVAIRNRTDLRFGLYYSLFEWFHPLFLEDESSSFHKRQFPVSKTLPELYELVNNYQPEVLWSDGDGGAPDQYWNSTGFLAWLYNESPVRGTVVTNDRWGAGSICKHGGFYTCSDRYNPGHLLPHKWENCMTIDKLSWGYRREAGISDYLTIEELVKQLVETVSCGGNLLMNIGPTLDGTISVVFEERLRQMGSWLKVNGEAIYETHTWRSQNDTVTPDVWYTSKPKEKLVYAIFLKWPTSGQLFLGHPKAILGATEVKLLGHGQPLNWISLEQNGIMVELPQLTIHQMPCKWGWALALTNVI
UniProt P05114, sequence (P05114 whole entry, looked up): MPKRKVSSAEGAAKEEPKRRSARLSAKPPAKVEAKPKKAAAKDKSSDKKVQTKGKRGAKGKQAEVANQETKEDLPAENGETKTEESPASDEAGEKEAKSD
UniProt P69905, sequence (P69905 whole entry, looked up): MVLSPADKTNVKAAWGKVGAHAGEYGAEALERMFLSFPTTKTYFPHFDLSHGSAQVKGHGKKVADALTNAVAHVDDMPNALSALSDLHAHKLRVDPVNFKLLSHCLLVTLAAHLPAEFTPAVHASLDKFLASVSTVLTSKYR

| Target | log2 fold change [1] | log2 fold change [2] | log2 fold change [3] | log2 fold change [4] | log2 fold change [5] | log2 fold change [6] | log2 fold change [7] | log2 fold change [8] | log2 fold change [9] | log2 fold change [10] |
| --- | --- | --- | --- | --- | --- | --- | --- | --- | --- | --- |
| HHEX (UniProt Q03014) | -0.039 | -0.024 | -0.033 | -0.056 | 0.04 | 0.008 | 0.373 | 0.044 | -0.012 | 0.066 |
| GALNT1 (UniProt Q10472) | -0.053 | -0.065 | -0.059 | 0.014 | 0.014 | 0.142 | 0.1 | -0.093 | 0.019 | 0.029 |
| GLUD1 (UniProt P00367) | 0.25 | 0.012 | 0.382 (active) | 0.266 (active) | 0.056 | -0.015 | 0.173 | 0.04 | 0.068 | 0.046 |
| HDAC6 (UniProt Q9UBN7) | -0.18 | -0.086 | 0.126 | -0.026 | -0.107 | -0.084 | 0.055 | -0.005 | -0.009 | 0.086 |
| FNTB (UniProt P49356) | 0.028 | 0.015 | 0.028 | 0.177 | 0.22 | -0.056 | 0.196 | 0.251 | 0.757 (active) | -0.103 |
| HMGB3 (UniProt O15347) | -0.057 | -0.009 | 0.051 | -0.013 | 0.066 | 0.03 | 0.014 | -0.084 | -0.024 | 0.01 |
| FUCA2 (UniProt Q9BTY2) | -0.809 (active) | -0.022 | 0.032 | 0.001 | 0.022 | -0.009 | 0.012 | -0.019 | 0.077 | 0.013 |
| HBZ (UniProt P02008) | -0.013 | 0.037 | 0.018 | 0.011 | 0.073 | -0.008 | 0.137 | 0.282 | -0.183 | 0.049 |
| GABPA (UniProt Q06546) | -0.036 | 0.034 | -0.103 | -0.115 | -0.12 | -0.026 | 0.048 | 0.111 | -0.149 | 0.019 |
| H2AZ1 (UniProt P0C0S5) | 0.173 | -0.204 | -0.138 | -0.029 | -0.092 | -0.006 | -0.369 | -0.133 | 0.013 | -0.083 |
| HP1BP3 (UniProt Q5SSJ5) | 0.017 | -0.082 | 0.055 | -0.008 | 0.009 | 0.125 | -0.045 | -0.087 | 0.028 | 0.026 |
| GCLM (UniProt P48507) | 0.016 | 0.072 | -0.101 | -0.015 | -0.095 | 0.019 | 0.042 | -0.051 | -0.133 | 0.023 |
| HEXA (UniProt P06865) | -0.491 (active) | -0.023 | -0.001 | 0.017 | 0.016 | -0.036 | -0.003 | 0.006 | 0.044 | 0.023 |
| HMGN1 (UniProt P05114) | -0.014 | -0.012 | -0.022 | 0.057 | 0.146 | 0.019 | -0.022 | -0.048 | 0.066 | -0.049 |
| GMEB2 (UniProt Q9UKD1) | 0.019 | 0.013 | 0.019 | -0.021 | -0.036 | -0.05 | -0.084 | -0.006 | -0.011 | -0.041 |
| FOXK1 (UniProt P85037) | 0.03 | 0.052 | 0.487 | -0.816 | 0.128 | -1.19 (active) | 0.312 | 0.184 | 0.008 | 0.03 |

| Target | log2 fold change [1] | log2 fold change [2] | log2 fold change [3] | log2 fold change [4] | log2 fold change [5] | log2 fold change [6] | log2 fold change [7] | log2 fold change [8] | log2 fold change [9] | log2 fold change [10] |
| --- | --- | --- | --- | --- | --- | --- | --- | --- | --- | --- |
| GTF2A1 (UniProt P52655) | 0 | -0.047 | 0.111 | -0.047 | 0.068 | -0.078 | 0.081 | 0.349 | 0.144 | -0.008 |
| HNRNPUL1 (UniProt Q9BUJ2) | -0.011 | -0.069 | -0.032 | -0.008 | -0.061 | 0.041 | -0.03 | -0.007 | 0.059 | -0.231 (active) |
| GTF3C5 isoform 3 (UniProt Q9Y5Q8) | 0.028 | -0.013 | -0.04 | -0.167 | -0.269 | -0.137 | 0.027 | -0.063 | 0.01 | 0.065 |
| GCSH (UniProt P23434) | -0.13 | 0.095 | -0.022 | 0.01 | 0.015 | -0.026 | 0.016 | 0.016 | -0.017 | -0.05 |
| FBXO42 (UniProt Q6P3S6) | -0.014 | -0.006 | -0.006 | 0.028 | -0.036 | -0.026 | 0.137 | -0.007 | 0.006 | 0.059 |
| FECH isoform 2 (UniProt P22830) | 0.315 | -0.125 | 0.189 | -0.04 | 0.46 | 0.134 | 0.549 | 0.248 | 0.134 | 0.034 |
| ICAM1 (UniProt P05362) | 0.031 | -0.024 | 0.055 | 0.051 | -0.01 | -0.019 | 0.048 | -0.006 | 0.019 | 0.046 |
| HDHD2 (UniProt Q9H0R4) | 0.068 | 0.018 | 0.024 | -0.04 | 0.042 | 0.006 | 0.019 | 0.028 | -0.011 | 0.045 |
| FBXO7 (UniProt Q9Y3I1) | -0.026 | -0.006 | 0.003 | 0.059 | -0.102 | 0 | 0.065 | -0.002 | 0.072 | 0.07 |
| GYS1 (UniProt P13807) | 0.107 | 0.011 | 0.237 | -0.18 | 0.172 | -0.036 | -0.266 | -0.139 | 0.147 | 0.001 |
| HBA1 (UniProt P69905) | -0.013 | 0.138 | 0.029 | 0.017 | 0.044 | 0.01 | 0.156 | 0.345 (active) | -0.084 | 0.024 |
| GGT7 (UniProt Q9UJ14) | -0.081 | -0.038 | 0.026 | 0.015 | -0.02 | -0.03 | 0.063 | 0.018 | 0.001 | 0.021 |
| HBQ1 (UniProt P09105) | 0.028 | 0.046 | 0.054 | -0.004 | 0.102 | -0.043 | 0.12 | 0.117 | -0.125 | 0.039 |
| GSR (UniProt P00390) | -0.031 | 0 | -0.025 | 0.02 | 0.02 | 0 | 0.002 | 0.022 | -0.058 | 0.024 |
| HRC (UniProt P23327) | -0.098 | -0.147 | 0.01 | -0.017 | 0.055 | -0.039 | -0.038 | 0.037 | 0.016 | 0.041 |
